The record followed here is PubChem BioAssay AID504444 (National Center for Advancing Translational Sciences (NCATS), 2011).

Hit rate of the full screen: of about 360,000 compounds, about 7,500 (2.1%) were called active. Roughly 20% stayed inconclusive and do not appear here. The list comes from a sample in which actives are over-represented; it also holds similar structures and randomly drawn compounds. Where a call stands in place of a potency, no number is given. Unmarked numbers belong to inactive results. Calls come from the whole dose curve; as a rule, active = well fitted inhibition curve with a large enough effect; inconclusive = small, poorly fitted or top-dose-only effect, or effect the other way; inactive = flat fitted curve, though single readings scatter.
Potency is the fitted concentration of half-maximal effect.

This assay is described as follows: Nrf2 qHTS screen for inhibitors. Note: nearly all actives have a fitted effect of over 60% in size. To be noted: A549 ARE-Fluc reporter, luciferase luminescence, 18-24 h; series mostly up to 46 µM. The essentials:
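Quantitative HTS in A549 cells stably bearing an antioxidant response element-firefly luciferase construct. Inhibition of Nrf2-driven transcription was scored by luminescence after 18-24 h of compound exposure at 37 °C.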
`O=S(=O)(Nc1ccccn1)c1ccc(Oc2ccccc2)cc1`: the Potency entry was “inactive”.
In the case of `COc1ccc(C(CNC(=O)c2cccc(S(=O)(=O)Nc3ccc(Br)cc3)c2)N(C)C)cc1` (stereo not drawn), the Potency result was “inactive”.
In the case of `CN(C)S(=O)(=O)c1ccc(Oc2ccc(S(=O)(=O)N(C)C)cc2)cc1`, the Potency was 13 µM (active).
Same read-out and setting: as for `CC1CCCCN1S(=O)(=O)c1ccc(S(=O)(=O)N(CC(=O)Nc2ccccc2)Cc2cccs2)cc1` (stereo not drawn), the entry is “inactive”.
Turning to `Cc1ccc(-c2nc3ccccn3c2Nc2c(C)cccc2C)o1`, the activity change, negative = inhibition was 3.18% [at 9.27 µM].
As for `Cc1ccc(C)c(Cn2c(C)c(CNCc3ccc(F)cc3)c(C(=O)O)c2C)c1`, the Potency result is “inactive”.
On the same count and under the same terms, for `O=C(COC(=O)C1CCCO1)Nc1nc(-c2ccc(F)cc2)cs1` (stereo not drawn) the value was “inactive”.
In the case of `CCN1C[C@@H]2[C@@H]3C(=O)N(Cc4ccccc4)C(=O)[C@@H]3[C@](Cc3ccccc3)(C(=O)OC)N2C1=NC1CCCCC1`, the Potency entry is “inactive”.
Turning to `CC(C)Cc1cc(C(=O)Nc2cc(Br)ccc2O)no1`, the Potency entry is “inactive”.
For `Cc1ccc(N2C(=O)N3[C@@H]4c5ccccc5OC[C@@H]4[C@@H](c4ccccc4)[C@@]3(C)C2=O)cc1`, the Potency entry was “inactive”.
The same measure, in the same setting: for `O/N=C(\C[n+]1ccccc1)c1ccc(Br)cc1` the value was 3.66 µM (active); for `CC(C)(C)OC(=O)N(Cc1ccccc1)Cc1ccc(OCc2cccc(NC(=O)c3ccccc3)c2)cc1`, “inactive”.
Still for that read-out and setting: for `O=C(Cn1c(=O)n(Cc2cccs2)c(=O)c2cccnc21)Nc1ccc(F)cc1` the value was “inactive”.
Take `O=C(Nc1ccc(N2CCOCC2)cc1)c1cccc(S(=O)(=O)N2CCOCC2)c1`: the Potency result was “inactive”.
In the case of `COC(=O)c1ccc(CSc2nnc(NC(C)C)s2)cc1`, the Potency entry was “inactive”.
The same measure, in the same setting: for `COc1ccc(-n2nnnc2SCC(=O)NCc2cccs2)cc1` the value was “inactive”.
Still for that read-out and setting: for `COC(=O)c1c(NC(=O)CCCC(=O)O)sc2c1CCCCC2` the value was 5.17 µM (active).
In the case of `COc1ccccc1C(=O)OCc1cc(=O)n2nc(-c3cccs3)sc2n1`, the Potency result is “inactive”.
As for `O=C1OCC2=C1C(c1ccc(Cl)cc1)c1cc3c(cc1O2)OCO3` (stereo not drawn), the Potency result is “inactive”.
On the same count and under the same terms, for `CCCCn1c(SCC(=O)N2CCCC2=O)nc2cc(S(N)(=O)=O)ccc21` the value was “inactive”.
As for `COc1ccc(N(C)C(=O)CCS(=O)(=O)c2cccc3nsnc23)cc1`, the Potency result is “inactive”.
On to `C=CCNC(=O)c1ccccc1NC(=O)c1ccc(Cl)c(S(=O)(=O)Nc2cccc(C)c2C)c1`, for which the Potency was 9.2 µM (active).
The same measure, in the same setting: for `COCCNC(=O)CSc1nc(-c2ccccc2)[nH]c1-c1ccc(C)cc1` the value was “inactive”; for `COC(=O)Cc1ccc(Oc2ncc(C(F)(F)F)cc2Cl)cc1`, “inactive”; for `CN1CCOC1c1ccc(C2OCCN2C)cc1` (stereo not drawn), “inactive”.
On to `O=S(=O)(c1ccc(Br)cc1)c1nc(-c2ccccc2)oc1NCc1cccnc1`, for which the Potency is 20.6 µM (active).
In the case of `COc1ccc(CN2C(=O)C(NC(=O)c3cccc(C)c3)(C(F)(F)F)N=C2c2ccccc2)cc1` (stereo not drawn), the Potency entry was “inactive”.
As for `O=C1C(F)N([S+](=O)([O-])c2ccc3c(c2)OCCO3)CCN1[S+](=O)([O-])c1c(F)cccc1F` (stereo not drawn), the Potency entry was “inactive”.
`COc1ccc2c(c1)c(=Cc1ccc(N(C)C)cc1)c1cc(-c3ccccc3)[n+](C)n12`: the Potency was 16.4 µM (active).
On to `CN(CC(=O)NCC(c1ccccc1)N1CCCC1)S(=O)(=O)c1ccc(Cl)cc1` (stereo not drawn), for which the Potency entry was “inactive”.
As for `O=c1c([N+](=O)[O-])cc(C(F)(F)F)cn1Cc1cccc(Cl)c1`, the Potency result was “inactive”.
The same measure, in the same setting: as for `Cc1nc(SCCOc2ccc(Cl)cc2)[nH]c(=O)c1Cc1ccccc1`, the entry is “inactive”; as for `COc1ccccc1-c1ccnc2[nH]n(-c3ccccc3)c(=O)c12`, “inactive”; as for `CSc1ccc(CN2C(=O)NC3(CCCCCC3)C2=O)cc1`, 18.4 µM (active).
The same measure, in the same setting: for `COC(=O)c1c(NC(=O)CCN2CCOCC2)sc2c1CCCC2` the value was “inactive”.
Turning to `Cc1cc(C)cc(NC(=O)CSc2oc(-c3ccccc3)nc2S(=O)(=O)c2ccc(Cl)cc2)c1`, the activity change, negative = inhibition was 4.62% [at 9.27 µM].
Consider `COC(=O)c1ccc(NCc2cc(O)ccc2O)cc1`, for which the Potency entry was “inactive”.
Same read-out and setting: as for `CCc1cc2c(N3CCN(c4nnc(CC)s4)CC3)ncnc2s1`, the figure is 23.1 µM (active); as for `COc1ccc(NC(=O)Cn2c(=O)n(CCC(C)C)c(=O)c3cccnc32)cc1Cl`, “inactive”.
Same read-out and setting: for `CC[C@]12c3[nH]c4ccc(Cl)cc4c3CCN1C(=O)[C@@H](CC(=O)NCCN1CCOCC1)C[C@@H]2C(=O)N1CCN(C(=O)C2CC2)CC1` the value was “inactive”; for `CCS(=O)(=O)c1ccc2oc(SCC(=O)N3c4ccccc4CC3C)nc2c1` (stereo not drawn), “inactive”.
The same measure, in the same setting: as for `CCN(CC)C(=O)[C@H]1CC(CC(=O)NCc2ccco2)C(=O)N2CCc3c([nH]c4ccccc34)[C@]12C` (stereo partly drawn), the entry is “inactive”.
Regarding `CC(=O)c1c(C)[nH]c(C(=O)OCC(=O)Nc2c(C)n(C)n(-c3ccccc3)c2=O)c1C`, the Potency entry is “inactive”.
Regarding `COc1ccc(CSc2nnnn2-c2ccc(O)cc2)cc1F`, the Potency was 14.6 µM (active).
`COc1ccc(N2CCN(C(=O)CSCc3nc(-c4ccccc4Cl)oc3C)CC2)cc1`: the Potency is 1.84 µM (active).
The same measure, in the same setting: as for `Cc1ccc(-c2ccc(=O)n(Cc3ccc(F)cc3Cl)n2)cc1`, the entry is “inactive”; as for `COc1ccc(CCNC(=O)c2ccc(NC(=O)CC3SC(N4CCCCC4)=NC3=O)cc2)cc1OC` (stereo not drawn), “inactive”.
Turning to `Cc1ccc(C)c(OCC(=O)Nc2sc3c(c2C#N)CCCC3)c1C`, the Potency entry is “inactive”.
Regarding `Cc1ccc(C)c(S(=O)(=O)N2CCN(C(=O)Nc3ccccc3)CC2)c1`, the Potency result is “inactive”.
With `O=C(CCCn1c(SCC(=O)c2ccccc2)nc2ccccc2c1=O)NCC1CCCO1` (stereo not drawn), the Potency entry is “inactive”.
The same measure, in the same setting: for `COc1ccc(CCNC(=O)CSc2nc(-c3ccc(OC)c(OC)c3)ccc2C#N)cc1` the value was 18.4 µM (active); for `COc1ccc(CN2C(CC(=O)Nc3cccnc3)c3ccc(C(F)(F)F)cc3S2(=O)=O)cc1` (stereo not drawn), “inactive”.
The same measure, in the same setting: for `O=S(=O)(O)c1cc2onnc2c2ccccc12` the value was “inactive”; for `O=[N+]([O-])c1ccc(NS(=O)(=O)c2ccccc2)c(Cl)c1`, 11.6 µM (active); for `COc1ccc(C(=O)NCC(=O)N/N=C/c2ccc([N+](=O)[O-])s2)cc1OC`, 25.9 µM (active).
The same measure, in the same setting: as for `CCOc1ccc(/C=C(/C#N)c2nnc(N3CCOCC3)n2-c2ccccc2)cc1OC`, the entry is “inactive”.
As for `COc1ccc(CCNC(=O)c2ccc(CS(=O)(=O)c3ccc(Br)cc3)o2)cc1OC`, the Potency was 4.11 µM (active).
`Cc1nn(-c2ccccc2)c2c1C(c1ccc(F)cc1)C(C#N)=C(N)O2` (stereo not drawn): the Potency entry is “inactive”.
Turning to `Cc1cccc(C)c1OC(=O)CSc1nnc(-c2ccccc2)o1`, the Potency entry is “inactive”.
As to `CC1(C)CCc2cc(S(=O)(=O)N3CCN(c4nc(-c5cccs5)nc5ccccc45)CC3)ccc2O1`, the Potency result is “inactive”.
With `CCOC(=O)c1ccccc1NC(=O)CSc1nc2c(sc(=S)n2CC)c(=O)[nH]1`, the Potency result is “inactive”.
On the same count and under the same terms, for `O=C(N/N=C/c1ccoc1)c1ccc(Cl)cc1Cl` the value was “inactive”; for `Cc1ccc(S(=O)(=O)N2C[C@@H]3CCCC[C@@H]3[C@@H](C)[C@H]2c2cn(Cc3ccccc3)c3ccc(F)cc23)cc1`, 2.91 µM (active); for `COc1ccc(C(CNC(=O)c2ccc(S(=O)(=O)Nc3ccccc3C)cc2)N2CCOCC2)cc1` (stereo not drawn), “inactive”.
Regarding `NC(=O)c1c(NC(=O)CSc2nc(N)cc(=O)[nH]2)sc2c1CCCC2`, the Potency entry is “inactive”.
On the same count and under the same terms, as for `COc1ccc(C2=Nn3c(nnc3-c3ccccc3OC)SC2)cc1OC1CCCC1`, the figure is 16.4 µM (active).
Same read-out and setting: for `CN1CCN(C(=O)c2ccc(-c3ccc(Br)cc3)o2)CC1` the value was “inactive”; for `CC[C@]12c3[nH]c4ccc(OC)cc4c3CCN1C(=O)C(CC(=O)NCc1ccco1)C[C@@H]2C(=O)N1CCN(C(=O)C2CC2)CC1` (stereo partly drawn), “inactive”.
The same measure, in the same setting: as for `COc1ccc(NS(=O)(=O)c2ccc(C(=O)Nc3c(C)n(C)n(-c4ccccc4)c3=O)cc2)cc1`, the entry is “inactive”; as for `CC1CCN(S(=O)(=O)c2ccc3c(ccn3CCC(=O)NCc3ccc(N(C)C)cc3)c2)CC1`, “inactive”.
For the compound `N#Cc1nc(Cc2cccc3ccccc23)oc1NCc1ccc2c(c1)OCO2`, the Potency result was “inactive”.
The same measure, in the same setting: as for `COC(=O)c1c(NC(=O)c2ccc(Cl)c(Cl)c2)sc2c1CCCC2`, the entry is “inactive”.
Still for that read-out and setting: for `CC1(C)CC(N2CCN(C(c3ccccc3)c3ccccc3)CC2)=CC(=[N+]2CCCCC2)C1` the value was 7.31 µM (active).
Still for that read-out and setting: for `O=C1CC(c2nnc(Cc3ccc(Cl)cc3)o2)CN1c1ccccc1` (stereo not drawn) the value was “inactive”; for `FC(F)(F)c1cc(Nc2nc3ccccc3c3nncn23)ccc1Cl`, “inactive”; for `CCCOc1ccc(Cc2c(O)nc(SC)[nH]c2=O)cc1C`, “inactive”.
On to `O=C(Nc1ccc(S(=O)(=O)N2CCC(c3nc4ccccc4s3)CC2)cc1)c1ccccc1F`, for which the Potency entry is “inactive”.
Still for that read-out and setting: for `O=C(Nc1nnc(-c2ccco2)o1)c1ccc(S(=O)(=O)N2CCOCC2)cc1` the value was “inactive”; for `CCOc1ccc(N2C(=O)CC(N(O)c3ccccc3)C2=O)cc1` (stereo not drawn), “inactive”.
On the same count and under the same terms, as for `OCCNc1ncnc2oc(-c3ccco3)c(-c3ccco3)c12`, the entry is “inactive”.
As to `COc1ccccc1Nc1c2c(nc3ccc(NC(=O)/C=C/c4cc(OC)c(OC)c(OC)c4)cc13)CCCC2`, the activity change, negative = inhibition is 4.54% [at 9.27 µM].
On to `CCOc1ccc(NC(=O)CN(C)C(=O)c2cccc(S(=O)(=O)N3CCCC3)c2)cc1OCC`, for which the Potency result was “inactive”.
Still for that read-out and setting: for `O=C(CSc1nnc(-c2ccccc2F)o1)Nc1cccc(C(F)(F)F)c1` the value was “inactive”.
Regarding `Cc1cccc(-n2ncc3c(=O)[nH]c(SCC(=O)Nc4cc(C)on4)nc32)c1`, the Potency entry is “inactive”.
Still for that read-out and setting: as for `Cc1ccc2onc(CC(=O)N3CCN(c4ccc(Cl)cc4)CC3)c2c1`, the entry is “inactive”; as for `COc1cc(OC)cc(C(=O)Nc2ccc(S(=O)(=O)Nc3cc(C)on3)cc2)c1`, “inactive”.
The same measure, in the same setting: for `Cc1nn(-c2ccc(F)cc2)c(Cl)c1/C=C(/CCC(=O)O)c1nc2ccccc2s1` the value was “inactive”; for `CCN(CCCNC(=O)c1cc(Nc2ccc(OC)cc2)nc2ccccc12)c1cccc(C)c1`, “inactive”.
